In PubChem BioAssay (NCATS):
Results filed as inconclusive are left out. Entries that show only a call come without a potency. Unmarked numbers belong to inactive results. Activity calls are given as the source filed them. The call rests on the fitted dose curve.

assay: A High-Content qHTS Against Drug Library for the Identification of Small Molecules that Inhibit DYT1 Early Onset Primary Dystonia-Associated Cell Pathology (AID 1645839); details: HEK293 Flp-In EGFP-delE TorsinA, punctate imaging, 48 h; series mostly up to 46.1 µM
Description: Nicole Calakos M.D., Ph.D.
Duke University School of Medicine, Durham, NC
In DYT1 dystonia due to delGAG in the TOR1A gene, there is a robust and widely replicated finding of TorsinA protein mislocalization caused when the mutant protein is in excess of the wildtype protein (1-7). Stable HEK293 cell lines were created that replicate this phenomenon. Inducible expression of an EGFP-hu delE TorsinA encoding cDNA causes pronounced punctate cellular distribution. […] This phenotypic difference in EGFP-huTorsinA fusion protein distribution serves as an indicator of cell pathology. […] RNAi screen results with the assay were validated in DYT1 patient cell phenotypes, intersected with a known dystonia gene, and led to discovery of new human genetic dystonia associations.
The bioassay described herein is a high-content image screen with two readouts. The "%pathology" readout is the primary qHTS data channel, while the "cellcount" is the counterscreen qHTS channel. Desired active compounds are those that show inhibition in %pathology channel but no activity or minimal toxicity in cellcount readout.
1. Kustedjo, K., Bracey, M.H., and Cravatt, B.F. (2000). […] J. Biol. Chem. 275, 27933 - 27939.
2. Bragg, D.C., Kaufman, C.A., Kock, N., and Breakefield, X.O. (2004). Inhibition of N-linked glycosylation prevents inclusion formation by the dystonia-related mutant form of torsinA. Mol. Cell. Neurosci. 27, 417 - 426.
3. Gonzalez-Alegre, P., and Paulson, H.L. (2004). Aberrant Cellular Behavior of Mutant TorsinA Implicates Nuclear Envelope Dysfunction in DYT1 Dystonia. J. Neurosci. 24, 2593 - 2601.
4. Goodchild, R.E., and Dauer, W.T. (2004). Mislocalization to the nuclear envelope: an effect of the dystonia-causing torsinA mutation. Proc. Natl. Acad. Sci. U. S. A. 101, 847 - 852.
5. Kock, N., Allchorne, A.J., Sena-Esteves, M., Woolf, C.J., and Breakefield, X.O. (2006). RNAi blocks DYT1 mutant torsinA inclusions in neurons. Neurosci. Lett. 395, 201 - 205.
6. Hewett, J.W., Nery, F.C., Niland, B., Ge, P., Tan, P., Hadwiger, P., Tannous, B.A., Sah, D.W.Y., and Breakefield, X.O. (2008). siRNA knock-down of mutant torsinA restores processing through secretory pathway in DYT1 dystonia cells. Hum. Mol. Genet. 17, 1436 - 1445.
7. Calakos, N., Patel, V.D., Gottron, M., Wang, G., Tran-Viet, K.N., Brewington, D., Beyer, J.L., Steffens, D.C., Krishnan, R.R., and Zuchner, S. (2010). Functional evidence implicating a novel TOR1A mutation in idiopathic, late-onset focal dystonia. J. Med. Genet. 47, 646 - 650.
8. Rittiner* JE, Caffall* ZF, Hernandez-Martinez R, Sanderson SM, Pearson JL, Tsukayama KK, Liu AY, Xiao C, Tracy S, Shipman MK, Hickey P, Johnson J, Scott B, Stacy M, Saunders-Pullman R, Bressman S, Simonyan K, Sharma N, Ozelius LJ, Cirulli ET, Calakos N. Functional Genomic Analyses of Mendelian and Sporadic Disease Identify Impaired eIF2alpha Signaling as a Generalizable Mechanism for Dystonia. Neuron. 2016 Dec 21;92(6):1238-1251. doi: 10.1016/j.neuron.2016.11.012. Epub 2016 Dec 8. PMID: 27939583; PMCID: PMC5320521.
High-content, High-throughput Drug Screening Assay
The TorsinA mislocalization assay was modified from the previously published assay to accommodate compound testing in 1536 well format.1 Briefly, Flp-In T-REx 293 cells from Invitrogen in which a single copy of a cDNA is recombined into a specific genomic locus was used to create tetracycline-inducible expression of cDNA encoding either EGFP-hTOR1A (WT) or EGFP-delE hTOR1A (DYT1). WT and DYT1 cells were diluted to a concentration of 2 x 10^5 cells/mL in reduced serum media (DMEM High Glucose containing 1% tetracycline-tested FBS, 2 mM L-Glutamine, and 1% Penicillin/Streptomycin). 4 µl of WT cells and 4 µl of DTY1 cells were added to column 1 and columns 2-48, respectively, of a poly-D-lysine-coated, low base, black, clear bottom 1536 well plate (Corning, Corning, NY) using the BioRAPTR FRD Microfluidic Workstation (Beckman Coulter, Indianapolis, IN). The final cell number was 800 cells/well. […]
Potency means the concentration at half of the fitted maximal effect.

SMILES	Potency	% pathology change, negative = correction
Cn1c(=O)c2c(ncn2CC2OCCO2)n(C)c1=O	inactive	–
COc1cc(C)c(Cc2cnc(N)nc2N)cc1OC	inactive	–
CN1CCOC(c2ccccc2)c2ccccc2C1 (stereo not given)	inactive	–
NCCNCCNCCN	inactive	–
C[C@H](NC(CCc1ccccc1)C(=O)O)C(=O)N1CCC[C@H]1C(=O)O (stereo not given in full)	inactive	–
CC(COc1ccccc1)NC(C)C(O)c1ccc(O)cc1 (stereo not given)	inactive	–
COc1ccc(S(=O)(=O)Nc2nnc(CC(C)C)s2)cc1	inactive	–
O=C1OC(OC(=O)c2cccnc2Nc2cccc(C(F)(F)F)c2)c2ccccc21 (stereo not given)	inactive	–
CC(C)c1c(C(=O)Nc2ccccc2)c(-c2ccccc2)c(-c2ccc(F)cc2)n1CC[C@@H](O)C[C@@H](O)CC(=O)O	inactive	–
CN1[C@@H]2CC[C@H]1CC(OC(=O)C(O)c1ccccc1)C2 (stereo not given in full)	inactive	–
NS(=O)(=O)c1cc2c(cc1C(F)(F)F)NC(Cc1ccccc1)NS2(=O)=O (stereo not given)	inactive	–
COc1cc2[nH]c(=O)[nH]c(=O)c2cc1OC	inactive	–
O=c1[nH]c(=O)c2[nH]c(=O)[nH]c2[nH]1	–	7.44% [at 9.22 µM]
CCCCN1CCCC[C@H]1C(=O)Nc1c(C)cccc1C	inactive	–
OCCN1CCN(CCCN2c3ccccc3Sc3ccc(Cl)cc32)CC1	3.98 µM (active)	–
CCN(CC)C(C)CN1c2ccccc2Sc2ccccc21 (stereo not given)	inactive	–
Oc1cccc(O)c1	inactive	–
CC1=C(C/C=C(\C)CCC[C@H](C)CCC[C@H](C)CCCC(C)C)C(=O)c2ccccc2C1=O	inactive	–
Nc1cc(=O)[nH]c(N)n1	inactive	–
CCCCC(CC)COC(=O)c1ccccc1O (stereo not given)	inactive	–

SMILES	Potency	% pathology change, negative = correction
COc1cc(C(=O)N2CCOCC2)cc(OC)c1OC	inactive	–
CCn1cc(C(=O)O)c(=O)c2cnc(N3CCNCC3)nc21	inactive	–
O=c1cc(CO)occ1O	inactive	–
NC(=O)N/N=C/c1ccc([N+](=O)[O-])o1	inactive	–
CCCCCCCCCCCCOS(=O)(=O)O	inactive	–
CC(O)COc1ccccc1 (stereo not given)	inactive	–
NC(N)=NCCC[C@H](N)C(=O)O	–	17.5% [at 4.63 µM]
CN1[C@@H]2CC(OC(=O)[C@H](CO)c3ccccc3)C[C@H]1[C@@H]1O[C@@H]12 (stereo not given in full)	inactive	–
O=C1O[C@H]([C@@H](O)CO)C(O)=C1O	inactive	–
Cc1ccc(C(C)C)cc2c(C)ccc1-2	inactive	–
Nc1ccc(S(=O)(=O)NC(=O)c2ccccc2)cc1	inactive	–
O=c1[nH]cnc2c1ncn2[C@@H]1O[C@H](CO)[C@@H](O)[C@H]1O	inactive	–
CC1CC(OC(=O)C(O)c2ccccc2)CC(C)(C)N1C (stereo not given)	inactive	–
CC1=C(CC(=O)O)c2cc(F)ccc2/C1=C\c1ccc(S(C)=O)cc1 (stereo not given)	inactive	–
CCCCc1ncc(/C=C(\Cc2cccs2)C(=O)O)n1Cc1ccc(C(=O)O)cc1	inactive	–
CNC(=O)Oc1ccc2c(c1)[C@]1(C)CCN(C)[C@@H]1N2C	inactive	–
CCOC(=O)[C@H](CCc1ccccc1)N[C@@H](C)C(=O)N1C(=O)N(C)C[C@H]1C(=O)O	inactive	–
N[C@H]1C(O)O[C@H](CO)[C@@H](O)[C@@H]1O (stereo not given in full)	inactive	–
CC1(C)[C@@H]2CC[C@@]1(C)C(=O)C2	inactive	–
Nc1nc2c(ncn2CCC(CO)CO)c(=O)[nH]1	inactive	–
